In PubChem BioAssay AID1259415 (National Center for Advancing Translational Sciences (NCATS), 2018) one finds activity change, negative = inhibition data, which are given here for 56 compounds.

The campaign covered roughly 410,000 compounds. About 18,000 (4.4%) were called active. Another 7% or so got no clear call; they are omitted. The sample as a whole holds a higher share of actives than the screen did. Unmarked numbers belong to inactive results. Rule as the data show it: active = activity change below about -60%; inconclusive = no clear call, values can overlap the other calls; inactive = above about -39%.
% is scaled to controls: 0 for no effect and ±100 for the full control effect.

The nature of this experiment: qHTS Assay for inhibitors of the human cytomegalovirus (HCMV). The settings on record: HFF cells, HCMV-luciferase reporter, 72 h; at 57.5 µM; stronger effect = lower value. An excerpt:
NCGC Assay Overview: Infection with human cytomegalovirus (HCMV) continues to pose significant threats for pregnant women and immunocompromised hosts. HCMV causes serious morbidity and mortality in transplant recipients, and congenital HCMV is the leading infectious cause of mental retardation and deafness in children. In the 1990s, the annual costs associated with the disease burden of congenital CMV were estimated at around $2 billion. A HCMV vaccine is not available yet and HCMV therapies result in intolerable side effects and emergence of drug resistant viruses. […] Towards this goal we have developed and characterized a luciferase HCMV reporter that was initially used in 96 well plates and then optimized to 1536-well plates for utilization in screening of the MLSMR collection, the NGCG diversity collection and the NCGC Pharmaceutical Collection of approved and investigational drugs.
NCGC Assay Protocol Summary:
This is a cell-based assay for HCMV inhibition in HFFs cells. The screening used 2 compound doses and the HCMV-luciferase at MOI of 1 PFU/cell. Cells were treated and infected with HCMV. At 72 h post infection cell lysates were collected and luciferase activity was determined using the Glomax-Multi + Detection System (Promega, Madison, WI). Data were normalized to the controls for basal activity (buffer only) and known HCMV inhibitors Salinmoycin.
1536-well assay protocol for the assay:
(1) Add 3 ul CMV/HFF cell culture. 1000 cells/well in DMEM nirmal media.
(2) Incubate 16 hr at 37C.
(3) Add 23 nl control compound, 10uM of Salinomycin.
(4) Add 23 nl compounds in DMSO solution.
(5) Add 3 ul CMV suspension. Final 1 puf/ul, Virus stock 2000pfu/ul
(6) Incubate 72 hrs at 37C.
(7) Add 4 ul OneGlo Luc Reagent.
(8) Incubate 5 min at room temperature.
(Quantitative high-throughput screening tests each substance at several concentrations.)
As to `COc1ccc(CCNC(=O)NS(=O)(=O)c2ccc(C)cc2)cc1OC`, the activity change, negative = inhibition was 12.4%.
`CC(=O)Nc1ccc(Nc2c3ccccc3nc3ccccc23)cc1`: the activity change, negative = inhibition is -99.6% (active).
In the case of `CC1=C(C(=O)Nc2ccccc2Cl)C(c2cccs2)n2ncnc2N1` (stereo unspecified), the activity change, negative = inhibition was -15.8%.
As to `COc1ccc(OCCn2cc(C(=O)C3CCCCC3)c3ccccc32)cc1`, the activity change, negative = inhibition is -16.3%.
Take `COc1ccc(C)cc1NC(=O)C(=O)NCCc1sc(-c2cccc(C)c2)nc1C`: the activity change, negative = inhibition was -4.02%.
For `O=C(NCC(c1ccc(Cl)cc1)N1CCOCC1)c1ccccc1F` (stereo unspecified), the activity change, negative = inhibition was 1.34%.
`O=[N+]([O-])/C=C/c1ccc2c(ccn2Cc2ccccc2)c1`: the activity change, negative = inhibition was -98% (active).
Next, `N=c1ccccn1Cc1ccccc1`: -18.5%.
As to `N#Cc1c(NC(=O)CCCN2C(=O)c3ccccc3C2=O)oc(-c2ccccc2)c1-c1ccccc1`, the activity change, negative = inhibition is -2.46%.
In the case of `Cc1ccc(C)c(S(=O)(=O)N2CCN(c3ncnc4sccc34)CC2)c1`, the activity change, negative = inhibition was -96.6% (active).
For `CC(C)[C@H]1COCCS(=O)(=O)N1Cc1ccccc1-c1cccc2c1sc1ccccc12` the value was -19%.
As for `COc1ccccc1N1CCN(S(=O)(=O)CCNC(=O)COc2ccc(F)cc2)CC1`, the activity change, negative = inhibition is 65.8%.
Turning to `CCOC(=O)c1c(-c2ccc(OC)cc2)oc2ccc(OCc3ccc(C(=O)OC)cc3)cc12`, the activity change, negative = inhibition was -6.67%.
For `Cn1nnnc1SCCCNCc1cccc(OCc2ccc(Cl)cc2)c1` the value was 12.4%; for `Cn1c(=O)c2c(SCC(=O)N3CCOCC3)nc(C3CC3)nc2n(C)c1=O`, -3.56%.
With `Cc1ccc(CCNC(=O)CN2C(=O)CSc3ccc(S(=O)(=O)N4CCOCC4)cc32)cc1`, the activity change, negative = inhibition is -26.9%.
Regarding `CCOc1ccc(C(=O)N2CCN(CCc3ccccn3)CC2)cc1`, the activity change, negative = inhibition is 7.37%.
Regarding `CN(CC(=O)Nc1ccc(C(N)=O)cc1)S(=O)(=O)c1ccc2c(c1)OCCO2`, the activity change, negative = inhibition is 21.6%.
`Cc1ccc(C(=O)C[n+]2cc(-c3ccccc3)n3c2CCCCC3)cc1`: the activity change, negative = inhibition was -92.1% (active).
For `O=C(CNS(=O)(=O)c1ccc2ccccc2c1)Nc1ccc(F)c(F)c1F` the value was 0%; for `Cc1ccc(OCC(=O)Nc2cccc3c2CCCC3)cc1C`, -12.3%.
For the compound `Cc1cc(C(=O)NNC(=O)CCC2CCCCC2)c(C)o1`, the activity change, negative = inhibition was -17%.
Next, `CC1=C(C)CC(C(=O)NNC(=O)c2ccccc2O)C(C(=O)O)C1` (stereo unspecified): -89.9% (active).
In the case of `CCCOc1ccc(NC(=O)CC2C(=O)N(c3ccccc3)C(=O)N2Cc2ccco2)cc1` (stereo unspecified), the activity change, negative = inhibition was 38.3%.
For `Cc1c(NS(=O)(=O)c2cccc(C(=O)Nc3ccc(SC(F)F)cc3)c2)c(=O)n(-c2ccccc2)n1C` the value was -2.26%; for `O=C(NC1CCN(Cc2ccccc2)CC1)c1ccc(Cn2c(=O)c3ccccc3n(Cc3cccc(F)c3)c2=O)cc1`, -15.8%.
For the compound `O=c1[nH]c(-c2ccccc2)cn1C1CCN(Cc2ccc(-c3nc4ccc(F)cc4nc3-c3ccccc3)cc2)CC1`, the activity change, negative = inhibition is 54.8%.
Next, `CCn1c(NC(=O)c2ccccc2)c(-c2cccs2)c(=O)c2ccccc21`: 25.8%; `CCC(Sc1nnc(-c2ccc(OC)cc2)c(-c2ccc(OC)cc2)n1)C(=O)NC1CCCCC1` (stereo unspecified): 5.23%.
Next, `O=C(CSCc1cnn(-c2ccccc2)c1-n1cccc1)NCc1ccc(Cl)cc1`: -3.89%.
On to `O=C(NC1(C(F)(F)F)N=C(c2ccccc2)N(C2CCCCC2)C1=O)c1ccccc1F` (stereo unspecified), for which the activity change, negative = inhibition is -18.3%.
As to `Cc1nnc(SCC(=O)N2c3ccccc3C(C)(c3ccc(Cl)cc3)CC2(C)C)s1` (stereo unspecified), the activity change, negative = inhibition is -74.1% (active).
As for `CCOC(=O)c1c(NC(=O)C2CCN(S(=O)(=O)c3ccc(Cl)cc3)CC2)sc2c1CCCC2`, the activity change, negative = inhibition is -10.4%.
As for `O=C(Nc1cccc(C(F)(F)F)c1)c1ccc(N2CCNCC2)c([N+](=O)[O-])c1`, the activity change, negative = inhibition is -65.3% (active).
As for `CCC[C@H]1CCCC/C=C\CCCC(=O)OCCN1C(=O)OC(C)(C)C`, the activity change, negative = inhibition is -71.3% (active).
With `O=C(NCCCCc1ccccc1)C1CC(c2ccc([N+](=O)[O-])cc2)=NO1` (stereo unspecified), the activity change, negative = inhibition was 1.01%.
Consider `COc1cc(OC)cc(-c2nc3nc(C)c(CCC(=O)Nc4ccccc4)c(C)n3n2)c1`, for which the activity change, negative = inhibition was 4.64%.
Turning to `CC(=O)Nc1ccc(Nc2nc3c(S(=O)(=O)c4ccc(C)c(C)c4)nnn3c3ccccc23)cc1`, the activity change, negative = inhibition was -35.4%.
With `O=C(Nc1ccccc1Cl)N1CCN(c2ccc3nncn3n2)CC1`, the activity change, negative = inhibition was -11.9%.
Next, `CN(c1ccccc1)S(=O)(=O)c1ccc(C(=O)N2CCN(c3ccccc3Cl)CC2)cc1`: -25.5%; `Cc1cccc(NC(=S)NCc2ccc3[nH]c4c(c3c2)CCCC4)c1`: -72.9% (active).
For the compound `COc1ccc(N2CCN(C(=O)c3cccs3)CC2)cc1`, the activity change, negative = inhibition was 57.6%.
With `CCC(=O)N1CCN(c2ccccc2NC(=O)COc2cccc(C)c2C)CC1`, the activity change, negative = inhibition is -63.8% (active).
`CCOC(=O)CSc1nnc(CNC(=O)Cc2ccccc2)n1-c1ccccc1OC`: the activity change, negative = inhibition was -26.6%.
Take `Cc1nn(C(C)C(=O)NCCc2ccccc2)c(=O)c2c1sc1ccccc12` (stereo unspecified): the activity change, negative = inhibition is -39.3%.
As for `COc1cc2c(=O)c(S(=O)(=O)c3ccc(C(C)C)cc3)cn(Cc3ccccc3C)c2cc1OC`, the activity change, negative = inhibition was 23.6%.
For `O=C(C1CCN(S(=O)(=O)c2cccs2)CC1)N1CCCCCC1` the value was -4.69%; for `O=C(Nc1cccc(S(=O)(=O)N2CCCCC2)c1)c1ccc2c(c1)OCO2`, -69% (active).
For `COc1ccc(OC)c(-n2nnc3c(sc4nc(C)c(Br)c(C)c43)c2=O)c1` the value was -8.62%.
In the case of `CC(NC(=O)CCc1cn(Cc2ccccc2Cl)c2ccccc12)c1ccccc1` (stereo unspecified), the activity change, negative = inhibition was -11.3%.
Next, `COc1cccc(N2CC(NC(=O)/C=C\c3ccccc3)CC2=O)c1` (stereo unspecified): 81.9%.
On to `CCOC(=O)Cn1c(CN(Cc2ccccc2)Cc2ccccc2)nc2c1c(=O)[nH]c(=O)n2C`, for which the activity change, negative = inhibition was 31.2%.
Consider `COC(=O)c1scc(-c2ccc(C)cc2)c1S(=O)(=O)Nc1cc(Cl)c(OC)cc1OC`, for which the activity change, negative = inhibition is -32.1%.
Consider `Cc1ccc(C)c(-n2nnnc2SCC(=O)c2c(N)n(C)c(=O)n(C)c2=O)c1`, for which the activity change, negative = inhibition was -19.3%.
As for `Cn1c(=O)nc2n(-c3ccc(Br)cc3)c3cccc(Cl)c3cc-2c1=O`, the activity change, negative = inhibition is -1.09%.
For the compound `CCOC(=O)c1c(NC(=O)COC(=O)c2ccc(S(=O)(=O)C(F)F)cc2)sc(C(=O)N(C)C)c1C`, the activity change, negative = inhibition was 6.79%.
